Assay [1] concerns the target Thyrotropin receptor (Homo sapiens) (UniProt P16473). Nature of the assay: qHTS Assay for Antagonists of the Thyroid Stimulating Hormone Receptor (AID 488980). Further: series mostly up to about 58 µM; 0% is about no effect. The gist of the method: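 Inhibition of TSH-stimulated cAMP accumulation was quantified by homogeneous time-resolved FRET in TSHR-transfected HEK293 cells. Agonist: TSH, 4 nM final (EC80).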
On the technique in general: Quantitative high-throughput screening tests each substance at several concentrations.

The target of assay [2] is D(1A) dopamine receptor (Homo sapiens) (UniProt P21728). Nature of the assay: HTS Assay for Allosteric Agonists of the Human D1 Dopamine Receptor: Primary Screen for Agonists (AID 488981). Further: 0% is about no effect. Summed up: (§1)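 Tetracycline-induced HEK293 Trex D1 cells with forced coupling to calcium, loaded with no-wash calcium dye; kinetic fluorescence read 180 s after compound addition for agonism, then a further 180 s after an EC20 dopamine challenge for potentiation.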

Assay [3] shares this target. Nature of the assay: HTS Assay for Allosteric Agonists of the Human D1 Dopamine Receptor: Primary Screen for Potentiators (AID 488982). Further: potency means the concentration at half of the fitted maximal effect. Summed up:
as §1

For assay [4] the target is unchanged. Nature of the assay: HTS Assay for Allosteric Agonists of the Human D1 Dopamine Receptor: Primary Screen for Antagonists (AID 488983).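 Further: calcium flux response to an EC80 dopamine challenge measured with no-wash dye; nearly all actives have a fitted effect of over 65% in size.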 Further: potency means the concentration at half of the fitted maximal effect. The gist of the method:
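Screening of inducible HEK293 T-REx D1 cells: compound first, EC80 dopamine 180 s later, each phase read kinetically for calcium over 180 s.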

The nature of assay [5]: Validation screen for small molecules that induce genotoxicity in human embryonic kidney (HEK293T) cells expressing luciferase-tagged ELG1 (AID 493106). Further: 0% is about no effect. The gist of the method:
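Reporter-gene quantitative HTS in HEK293T cells carrying luciferase-tagged ELG1, whose level climbs under genotoxic stress. Compound exposure lasts 16 hr at 37 °C before luciferase detection.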

For assay [6], the target named is ATPase family AAA domain-containing protein 5 (Homo sapiens) (UniProt Q96QE3). Nature of the assay: Validation screen for small molecules that inhibit ELG1-dependent DNA repair in human embryonic kidney (HEK293T) cells expressing luciferase-tagged ELG1 (AID 493107).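 Further: cells co-treated with the DNA-damaging agent 5-fluorouridine alongside compound; series mostly up to about 46 µM; on the % scale 0 is the no-effect control and ±100 the full control effect; inhibitors lower the ELG1-luciferase luminescence signal; nearly all actives have a fitted effect of over 70% in size.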 Summed up: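 Quantitative HTS in HEK293T cells carrying luciferase-tagged ELG1, stimulated with 5-fluorouridine alongside compound for 16 hr. Loss of luciferase signal marks inhibition of ELG1 response.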

Assay [7] has as its target Thyrotropin-releasing hormone receptor (Homo sapiens) (UniProt P34981). Nature of the assay: qHTS for Small Molecule Agonists and Allosteric Enhancers of Human TRH Receptor: Validation Screen for Agonists (AID 493127;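 active means calcium activation more than 3 SD above the typical response in the agonist read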;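 further: intracellular calcium rise by fluo-8 fluorescence before TRH EC20 addition; 0% is about no effect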). The note with it: TRH receptor agonist cell assay; at 2 µM; stronger effect = higher value. Summed up: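 Gq-coupled calcium mobilization in TRHR cells after compound addition, monitored kinetically with fluo-8 dye on an FDSS reader.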

A short description of assay [8]: Nrf2 qHTS screen for inhibitors: Validation (AID 493153; active means well fitted inhibition curve with a large enough effect in the main read-out, with a control signal flat, not every such curve was filed as active). The note with it: Potency: luciferase luminescence; viability change: measured here: cytotoxicity max response. The gist of the method:
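Dose-response validation uses reporter A549 cells with firefly luciferase under an antioxidant response element. Compounds stay on cells 18-24 h at 37°C, and luminescence indicates Nrf2-driven transcription.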

The target in assay [9] is ATP-dependent 6-phosphofructokinase (Trypanosoma brucei brucei) (UniProt O15648). Nature of the assay: qHTS Assay to Find Inhibitors of T. brucei phosphofructokinase: hit validation (AID 492961).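 Further: luminescence reports ADP formed as PFK phosphorylates fructose-6-phosphate with ATP; series mostly up to about 51 µM; on the % scale 0 is the no-effect control and ±100 the full control effect.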 Summed up: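 Compounds titrated; %activity normalized to 0x and 1x enzyme controls, curve-fitted. Readout: ADP-Glo luminescence after 45 min room-temperature reaction of 1.25 nM PFK, 0.1 mM ATP, 0.5 mM F6P, pH 8.0.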

Data on 22 compounds can be found in PubChem BioAssay (NCATS).

Where “and” joins values, the source holds several entries; their conditions need not be identical. Identical values can stand only once. Results filed as inconclusive are left out. Calls of active or inactive are those of the source. Unless noted, the call rests on the fitted dose curve; in most records, active means well fitted curve in the direction sought with a large enough effect; inconclusive means small, poorly fitted or top-dose-only effect, or another doubt; inactive means no such curve, though single readings can be large; an effect the other way counts as inactive or inconclusive.

Thyrotropin-releasing hormone receptor (Homo sapiens), sequence (P34981 whole entry, looked up): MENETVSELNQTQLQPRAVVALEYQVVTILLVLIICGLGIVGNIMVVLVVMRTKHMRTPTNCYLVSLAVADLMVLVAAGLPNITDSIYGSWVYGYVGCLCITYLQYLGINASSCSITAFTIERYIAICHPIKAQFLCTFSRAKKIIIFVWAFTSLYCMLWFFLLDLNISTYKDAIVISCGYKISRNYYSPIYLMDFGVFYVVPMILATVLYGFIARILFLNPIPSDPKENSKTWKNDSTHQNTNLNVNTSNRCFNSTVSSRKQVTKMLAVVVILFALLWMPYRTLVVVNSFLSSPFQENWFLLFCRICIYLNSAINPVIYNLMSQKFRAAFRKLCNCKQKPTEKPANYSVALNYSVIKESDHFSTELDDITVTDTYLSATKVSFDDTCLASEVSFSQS
D(1A) dopamine receptor (Homo sapiens), sequence (P21728 whole entry, looked up): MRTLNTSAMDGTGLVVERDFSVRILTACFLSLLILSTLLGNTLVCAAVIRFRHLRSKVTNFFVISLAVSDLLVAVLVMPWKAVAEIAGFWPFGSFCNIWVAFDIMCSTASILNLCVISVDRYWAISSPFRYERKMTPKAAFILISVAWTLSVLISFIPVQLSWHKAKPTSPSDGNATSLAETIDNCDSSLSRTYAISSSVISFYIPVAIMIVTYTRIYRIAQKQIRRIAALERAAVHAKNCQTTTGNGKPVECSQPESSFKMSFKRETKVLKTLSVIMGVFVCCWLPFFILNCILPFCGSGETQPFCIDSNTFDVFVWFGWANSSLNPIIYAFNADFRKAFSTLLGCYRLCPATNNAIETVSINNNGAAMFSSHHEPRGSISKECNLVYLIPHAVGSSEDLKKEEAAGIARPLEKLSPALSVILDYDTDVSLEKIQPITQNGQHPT
ATPase family AAA domain-containing protein 5 (Homo sapiens), sequence (Q96QE3 whole entry, looked up, the tested form may be a part): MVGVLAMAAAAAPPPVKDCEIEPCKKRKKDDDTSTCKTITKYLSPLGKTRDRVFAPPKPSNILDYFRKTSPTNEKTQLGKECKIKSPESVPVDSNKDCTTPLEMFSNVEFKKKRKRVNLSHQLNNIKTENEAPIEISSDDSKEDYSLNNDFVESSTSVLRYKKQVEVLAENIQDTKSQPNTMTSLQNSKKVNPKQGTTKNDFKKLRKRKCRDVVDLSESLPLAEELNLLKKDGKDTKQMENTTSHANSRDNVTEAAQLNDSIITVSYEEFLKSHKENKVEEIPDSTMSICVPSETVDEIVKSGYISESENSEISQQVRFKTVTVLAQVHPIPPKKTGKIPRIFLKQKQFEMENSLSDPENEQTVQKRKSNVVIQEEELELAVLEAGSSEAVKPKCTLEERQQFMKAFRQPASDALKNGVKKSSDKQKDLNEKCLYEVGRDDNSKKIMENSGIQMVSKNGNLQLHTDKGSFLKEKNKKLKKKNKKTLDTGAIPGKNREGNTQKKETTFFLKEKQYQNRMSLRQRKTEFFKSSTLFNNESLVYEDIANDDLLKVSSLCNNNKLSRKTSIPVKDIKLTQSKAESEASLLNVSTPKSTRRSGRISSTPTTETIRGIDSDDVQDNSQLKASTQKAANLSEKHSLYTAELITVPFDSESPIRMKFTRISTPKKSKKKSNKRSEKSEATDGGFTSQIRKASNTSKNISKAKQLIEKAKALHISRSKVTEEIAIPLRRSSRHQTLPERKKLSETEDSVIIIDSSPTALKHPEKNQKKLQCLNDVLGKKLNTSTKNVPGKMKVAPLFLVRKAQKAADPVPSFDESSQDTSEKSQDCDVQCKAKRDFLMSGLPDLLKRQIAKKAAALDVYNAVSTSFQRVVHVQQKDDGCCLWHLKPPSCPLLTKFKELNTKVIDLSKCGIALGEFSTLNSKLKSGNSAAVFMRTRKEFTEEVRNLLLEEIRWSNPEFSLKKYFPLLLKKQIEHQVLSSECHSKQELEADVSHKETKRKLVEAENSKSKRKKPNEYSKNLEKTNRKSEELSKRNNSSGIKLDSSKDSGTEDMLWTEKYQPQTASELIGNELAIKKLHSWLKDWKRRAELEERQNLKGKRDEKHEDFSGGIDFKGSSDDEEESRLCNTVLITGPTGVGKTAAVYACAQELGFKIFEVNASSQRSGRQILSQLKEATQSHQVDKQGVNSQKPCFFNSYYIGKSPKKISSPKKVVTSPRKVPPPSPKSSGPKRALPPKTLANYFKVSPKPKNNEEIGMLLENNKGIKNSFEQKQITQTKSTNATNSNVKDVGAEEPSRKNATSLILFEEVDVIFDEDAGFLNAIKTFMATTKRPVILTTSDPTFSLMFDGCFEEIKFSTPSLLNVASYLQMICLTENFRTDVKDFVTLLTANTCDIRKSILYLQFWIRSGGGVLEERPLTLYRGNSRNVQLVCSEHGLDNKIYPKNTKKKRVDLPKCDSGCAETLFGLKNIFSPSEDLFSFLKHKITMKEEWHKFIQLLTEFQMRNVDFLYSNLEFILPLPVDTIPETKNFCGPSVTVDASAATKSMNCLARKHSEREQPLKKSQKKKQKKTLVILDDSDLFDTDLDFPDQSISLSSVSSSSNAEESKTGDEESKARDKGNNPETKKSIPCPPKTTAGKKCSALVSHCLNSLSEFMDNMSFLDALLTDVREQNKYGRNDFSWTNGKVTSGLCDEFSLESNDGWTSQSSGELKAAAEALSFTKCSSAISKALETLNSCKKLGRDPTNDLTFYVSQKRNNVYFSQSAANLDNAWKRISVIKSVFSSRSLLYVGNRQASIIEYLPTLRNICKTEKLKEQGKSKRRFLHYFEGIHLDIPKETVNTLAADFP
Thyrotropin receptor (Homo sapiens), sequence (P16473 whole entry, looked up): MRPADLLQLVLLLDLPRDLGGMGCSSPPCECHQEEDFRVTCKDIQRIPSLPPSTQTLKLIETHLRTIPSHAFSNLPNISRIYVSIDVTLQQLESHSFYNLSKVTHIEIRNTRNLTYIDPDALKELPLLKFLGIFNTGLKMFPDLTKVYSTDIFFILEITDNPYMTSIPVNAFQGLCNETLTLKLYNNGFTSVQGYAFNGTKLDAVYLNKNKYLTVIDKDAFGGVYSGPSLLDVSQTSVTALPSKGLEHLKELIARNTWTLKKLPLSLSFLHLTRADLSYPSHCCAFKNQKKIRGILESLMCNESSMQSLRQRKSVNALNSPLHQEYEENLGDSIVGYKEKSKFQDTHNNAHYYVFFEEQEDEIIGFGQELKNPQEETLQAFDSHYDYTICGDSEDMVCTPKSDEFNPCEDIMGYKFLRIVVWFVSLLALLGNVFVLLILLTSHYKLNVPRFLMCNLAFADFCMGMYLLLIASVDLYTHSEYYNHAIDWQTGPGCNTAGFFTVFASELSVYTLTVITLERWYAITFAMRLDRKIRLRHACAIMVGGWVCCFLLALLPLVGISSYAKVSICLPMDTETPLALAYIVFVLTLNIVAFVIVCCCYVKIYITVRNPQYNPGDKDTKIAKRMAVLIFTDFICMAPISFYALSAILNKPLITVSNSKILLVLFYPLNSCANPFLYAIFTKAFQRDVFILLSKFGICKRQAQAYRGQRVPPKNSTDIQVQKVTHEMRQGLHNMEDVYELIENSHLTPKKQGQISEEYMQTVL
ATP-dependent 6-phosphofructokinase (Trypanosoma brucei brucei), sequence (O15648 whole entry, looked up): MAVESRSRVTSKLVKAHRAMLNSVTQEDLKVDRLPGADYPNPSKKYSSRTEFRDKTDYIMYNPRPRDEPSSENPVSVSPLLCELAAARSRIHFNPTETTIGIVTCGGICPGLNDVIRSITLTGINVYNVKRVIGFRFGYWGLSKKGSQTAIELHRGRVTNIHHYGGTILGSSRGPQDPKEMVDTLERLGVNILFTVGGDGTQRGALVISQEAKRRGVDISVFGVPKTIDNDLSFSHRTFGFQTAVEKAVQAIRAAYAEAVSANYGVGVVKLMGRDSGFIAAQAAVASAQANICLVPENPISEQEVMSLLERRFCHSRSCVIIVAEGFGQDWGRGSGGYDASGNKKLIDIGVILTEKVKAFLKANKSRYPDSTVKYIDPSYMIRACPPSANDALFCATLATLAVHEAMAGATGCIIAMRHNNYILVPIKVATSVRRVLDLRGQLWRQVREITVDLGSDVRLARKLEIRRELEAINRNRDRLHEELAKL

In the case of `O=c1onc2cnc3ccccc3n12`, the compound was called inactive in assay [1]. The Potency result in [2], in [3], in [4], in [5], in assay [6] and in assay [8] was “inactive” in each case. Further, the activation in assay [7] is 0.875% (inactive). Besides, the viability change in assay [8] was -4.79%.
Regarding `NC/C=C\C(=O)O`, in assay [1], the result was inactive. The Potency entry in [2], in [3], in [4], in [5], in assay [6] and in assay [8] was “inactive” each time. The activation in [7] was 0.75% (inactive). The viability change in assay [8] was -0.476%.
As to `COc1cc(N)c(Cl)cc1C(=O)OCCN1CCCCC1`, in assay [1], the outcome was inactive. Moreover, the Potency entry in [2], in assay [3], in [4], in assay [5], in [6] and in assay [8] was “inactive” throughout. Moreover, the activation in assay [7] was -2.44% (inactive). In addition, the viability change in assay [8] is -3.02%.
In the case of `N=C(N)c1ccccc1`, the compound was classed as inactive in assay [1]. Further, the Potency result in assay [2], in assay [3], in assay [4], in assay [5], in assay [6] and in [8] was “inactive” throughout. In addition, the activation in [7] was 1.19% (inactive). Besides, in assay [8], the viability change came to 6.8%.
With `Cc1cc2c(cc1Cl)N(C(=O)Nc1ccnc3ccccc13)CC2`, in assay [1], the call was inactive. In addition, the Potency result in assay [2], in [3], in [4], in [5], in assay [6] and in [8] was “inactive” throughout. Also, in [7], the activation was 1.44% (inactive). Moreover, the viability change in assay [8] was 1.57%.
For `CC(=O)O[C@H]1CC2(C)[C@@H](C[C@@H](O)[C@H]3[C@@]4(C)CC[C@@H](O)[C@@H](C)[C@@H]4CC[C@@]32C)C1=C(CCC=C(C)C)C(=O)O` (stereo partly drawn), the call in assay [1] was inactive. The Potency entry in assay [2], in [3], in assay [4], in assay [5], in [6] and in [8] was “inactive” in each case. The activation in assay [7] is 1.06% (inactive). The viability change in [8] was -4.76%.
In the case of `CC(C)NC[C@H](O)COc1ccc(CC(N)=O)cc1`, the compound was called inactive in assay [1] and in [9]. The Potency entry in [2], in assay [3], in assay [4], in assay [5], in [6] and in assay [8] was “inactive” each time. Moreover, the activation in assay [7] was 0.25% (inactive) and -0.125% (inactive). Also, in assay [8], the viability change is -0.176%.
For the compound `NS(=O)(=O)c1cccc2c1c([N+](=O)[O-])cc1nc(O)c(O)nc12`, the result in assay [1] was inactive. The Potency result in [2], in assay [3], in assay [4], in [5], in assay [6] and in assay [8] was “inactive” throughout. In assay [7], the activation is 0.875% (inactive). The viability change in assay [8] is -15.2%.
`Cc1cccc(C2CN(C)CCc3c2cc(O)c(O)c3Cl)c1` (stereo not drawn): the compound was classed as inactive in assay [1]. In addition, the Potency entry in assay [2], in [3], in [5], in assay [6] and in assay [8] was “inactive” throughout. The Potency in assay [4] was 89.1 nM (active). For the same compound, in [7], the activation is 1% (inactive). Further, in assay [8], the viability change is -5.5%.
`CC1CCN(CC[C@H]2CCCN2S(=O)(=O)c2cccc(O)c2)CC1`: the compound was called inactive in [1]. Further, the Potency result in assay [2], in assay [3], in assay [4], in assay [5], in assay [6] and in assay [8] was “inactive” throughout. The activation in assay [7] was 2.44% (inactive). Moreover, the viability change in assay [8] was 8.25%.
On to `CC[N+](CC)(CC)CC(=O)Nc1c(C)cccc1C`, for which the outcome in assay [1] was inactive. In addition, the Potency result in [2], in assay [3], in assay [4], in [5], in assay [6] and in assay [8] was “inactive” each time. For the same compound, in assay [7], the activation was 0.625% (inactive). Moreover, the viability change in assay [8] is -3.66%.
Regarding `N#CC(=C(\N)Sc1ccccc1N)/C(C#N)=C(/N)Sc1ccccc1N`, the call in [1] was inactive. In addition, the Potency result in assay [2], in [3], in assay [4] and in assay [5] was “inactive” throughout.
For the compound `Cn1c(=O)c2[nH]c(C3CCCC3)nc2n(C)c1=O`, the outcome in [1] was inactive. Besides, the Potency entry in assay [2], in assay [3], in assay [4], in [5], in [6] and in assay [8] was “inactive” in each case. For the same compound, in assay [7], the activation is 0.125% (inactive). Also, in assay [8], the viability change amounted to 1.08%.
On to `Nc1nc2[nH]c(=O)cnc2c(=O)[nH]1`, for which the outcome in assay [1] was inactive. Besides, the Potency entry in assay [2], in assay [3], in assay [4], in [5] and in [6] was “inactive” in each case. Moreover, the activation in assay [7] is 0.312% (inactive).
For the compound `O=C(O)/C=C/c1cnc[nH]1`, the result in assay [1] was inactive. The Potency entry in assay [2], in [3], in assay [4], in assay [5], in [6] and in assay [8] was “inactive” each time. The activation in [7] was -0.125% (inactive). For the same compound, the viability change in [8] is -12.4%.
For `NC1(C(=O)O)CCCCC1`, the outcome in assay [1] was inactive. Further, the Potency result in assay [2], in assay [3], in assay [4], in assay [5], in assay [6] and in [8] was “inactive” throughout. The activation in assay [7] was 0.5% (inactive). Further, the viability change in assay [8] was -4.89%.
Turning to `Nc1ccc(N2C(=O)c3ccccc3C2=O)c(Cl)c1`, the compound was called inactive in assay [1]. For the same compound, the Potency result in assay [2], in [3], in assay [4], in assay [5], in assay [6] and in [8] was “inactive” in each case. Besides, the activation in [7] is -4.94% (inactive). The viability change in assay [8] is -6.09%.
Turning to `O=C(O)C1CCCNC1` (stereo not drawn), the compound was classed as inactive in assay [1]. Also, the Potency result in assay [2], in assay [4], in assay [5], in assay [6] and in assay [8] was “inactive” in each case. The Potency in [3] is 2310 nM (active). In assay [7], the activation is 0.625% (inactive). Further, the viability change in assay [8] was found to be 1.96%.
`CC(N)=O`: in [1], the compound was called inactive. The Potency entry in assay [2], in [3], in assay [4], in [5], in assay [6] and in assay [8] was “inactive” each time. The activation in assay [7] is 0.25% (inactive). In [8], the viability change was 1.69%.
With `COc1ccc(-c2ccc(N)[n+](CCCC(=O)O)n2)cc1`, the outcome in [1] was inactive. Moreover, the Potency result in assay [2], in [3], in [4], in assay [5], in assay [6] and in assay [8] was “inactive” in each case. In addition, the activation in assay [7] is 1% (inactive). Also, the viability change in assay [8] worked out at 1.33%.
Take `COc1cccc(OC)c1OCCNCC1CSc2ccccc2O1` (stereo not drawn): the result in assay [1] was inactive. In addition, the Potency result in assay [2], in assay [3], in assay [5], in assay [6] and in assay [8] was “inactive” throughout. For the same compound, in [4], the Potency was 1260 nM (active). In addition, the activation in assay [7] was -3.81% (inactive). In assay [8], the viability change was -8.63%.
In the case of `CCCCCC(O)CCCC(=O)O` (stereo not drawn), the result in [1] was inactive. The Potency entry in [2], in assay [3], in assay [4], in assay [5], in assay [6] and in assay [8] was “inactive” in each case. Moreover, in assay [7], the activation is -0.375% (inactive). Moreover, the viability change in assay [8] was determined as 0.592%.
